Screens as filed in PubChem.
eIF4H inh – inhibitors of RNA binding by human eIF4H; 290,000 compounds, 0.94% hits; eIF4H fluorescence polarization binding assay; inhibition, % at 35 µM; AID 2012;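 further: calls also rest on retests at 20 µM and on dose response follow-up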
eIF4E-4G inh – eIF4E/eIF4G interaction inhibition in translation initiation | P63073+Q04637 | inhibition, % at 21.7 µM | AID 782 | TR-FRET eIF4E-eIF4GI(517-606) binding, 2 h | 220,000 compounds, 0.37% hits;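 active means inhibition above about 30%, limit read from the data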
PABP polyA inh – PABP-poly(A) binding inhibition | PABP-poly(A) RNA binding, fluorescence polarization | calls only at 35 µM | 290,000 compounds, 1% hits | AID 2014;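 further: calls also rest on retests at 20 µM and on dose response follow-up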
PERK inhibitor – blocks human PERK kinase. Q9NZJ5. AID 1416. 220,000 compounds, 0.17% hits. inhibition, % at 5.6 µM. CHO PERK-DD fusion, SEAP luminescence translation reporter;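 active means inhibition above the mean inhibition of all tested compounds plus 3 SD, set separately per screening campaign, cut at about 2.9% in these data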;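 further: PERK kinase domain activated by AP20187 dimerizer at 100 nM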
MLLE-PAM2 inh – blocks PAM2 peptide binding to the PABP1 MLLE domain; P11940; GST-MLLE / FITC-PAM2 fluorescence polarization; inhibition, % at 20 µM; 360,000 compounds, 0.36% hits; AID 588489; in the data active means inhibition above about 35%, passing the limit was not always enough
Of the large screens only hits and unclear results are named; the others gave an inactive call; [ ] = remark or other dose. The list is not random: actives were taken first. Their share in the collection is about 1.6%. Unless noted, how the calls were made is not given here.

COC(=O)c1c(C)[nH]c(O)c1C=Nc1ccc(C(C)C)cc1	eIF4H inh 85, PABP polyA inh active
O=c1nc2s/c(=C\c3ccco3)c(=O)n2nc1Cc1ccc(F)cc1	eIF4H inh 84.2, PABP polyA inh active
COc1cccc2c1C(=O)c1c(O)c3c(c(O)c1C2=O)C[C@@](O)(C(=O)CO)C[C@@H]3O[C@H]1C[C@H](N)[C@H](O)[C@H](C)O1	eIF4H inh inconclusive, eIF4E-4G inh 50.4[fluorescence artefact?]
CCOC(=O)CNc1nnc(SCC(=O)OCC)[nH]c1=O	MLLE-PAM2 inh 45.9
CN1CCc2cc3c(c4c2[C@H]1[C@H](O)c1ccccc1-4)OCO3	MLLE-PAM2 inh 68
CCOC(=O)N1CCC(NS(=O)(=O)c2cc(C(=O)OC)n(C)c2)CC1	none (no result: eIF4E-4G inh, PERK inhibitor)
Cc1cccc(C)c1OCC(N)C(C)C (centres undefined)	none (no result: eIF4H inh, eIF4E-4G inh, PABP polyA inh, PERK inhibitor)
CC(C)OC(=O)c1c2nc3ccccc3nc2n2c1[nH]c(=O)c1ccccc12	eIF4H inh 53, PABP polyA inh active (no result: MLLE-PAM2 inh)
CCc1nn(C(C)C(=O)NCc2cccc(OC)c2)c(=O)c2cc3occc3n12 (centres undefined)	none (no result: eIF4E-4G inh, PERK inhibitor)
Cc1csc(=O)n1CCC(=O)OCC(=O)Nc1cc([N+](=O)[O-])ccc1Cl	none (no result: eIF4H inh, eIF4E-4G inh, PABP polyA inh, PERK inhibitor)
CC(=O)c1ccc(S(=O)(=O)N2CCN(C(C)C(=O)N(C)Cc3ccccc3)CC2)cc1 (centres undefined)	none (no result: eIF4H inh, eIF4E-4G inh, PABP polyA inh, PERK inhibitor)
O=C(Nc1ccc(NC(=O)N2CCN(c3ccccc3O)CC2)cc1)N1CCN(c2ccccc2O)CC1	none (no result: eIF4E-4G inh, PERK inhibitor)
COc1cc(NC(=O)COc2ccc(-n3cnnn3)cc2)c(OC)cc1Cl	none
Cc1[nH]c2ccccc2c1N=Nc1ccccc1C(=O)O	PABP polyA inh active
O=C1/C(=C\c2ccco2)SC(=S)N1C1CCS(=O)(=O)C1 (centres undefined)	eIF4H inh 94, PABP polyA inh active
C=CCn1c(SCC(=O)Nc2c(C)cccc2C)nnc1-c1ccncc1	none
COCc1cc(=O)[nH]c(SCCS(=O)(=O)c2ccc(Cl)cc2Cl)n1	MLLE-PAM2 inh 38
O=C(CNC(=O)/C=C/c1ccco1)N=Nc1c(O)[nH]c2ccccc12	eIF4H inh 88, PABP polyA inh active (no result: eIF4E-4G inh, PERK inhibitor)
O=C(NCc1ccccc1)c1cc(C2COCCN2C(=O)c2ccc(Cl)cc2)on1 (centres undefined)	none (no result: eIF4H inh, eIF4E-4G inh, PABP polyA inh, PERK inhibitor)
O=C(N/N=C/c1cccn1-c1cccc(C(=O)O)c1)Nc1ccccc1	eIF4H inh inconclusive, PABP polyA inh active
Cc1ccc(N2C(=O)/C(=C\c3ccco3)SC2=S)cc1	eIF4H inh 77, PABP polyA inh active
C[C@H]1c2cccc(O)c2C(O)=C2C(=O)C3(O)C(O)=C(C(N)=O)C(=O)[C@@H](N(C)C)[C@@H]3[C@@H](O)[C@@H]21 (some centres undefined)	none (no result: eIF4H inh, eIF4E-4G inh, PABP polyA inh, PERK inhibitor)
CCc1ccccc1NC(=O)CN1CCN(C(=O)CCC(=O)N2CCC(c3ccccc3)=N2)CC1	none (no result: eIF4H inh, eIF4E-4G inh, PABP polyA inh, PERK inhibitor)
CCCSc1nc(C)cc(C)c1S(C)(=O)=O	eIF4H inh 4.7, PABP polyA inh active
Cc1ccc(CNC(=O)CCS(=O)(=O)c2ccc(Br)cc2)cc1	none
Cc1csc2nc(CNC(=O)CCC(=O)O)cn12	PERK inhibitor 3.4
COc1ccc(NS(=O)(=O)c2cc(NC(=O)c3ccc(C)s3)ccc2N2CCOCC2)cc1	none
O=C(NCC1CCCO1)c1nn2c(C(F)(F)F)cc(-c3ccc(Br)o3)nc2c1Br (centres undefined)	none (no result: eIF4E-4G inh, PERK inhibitor)
CCc1cccc(CC)c1NC(=O)COC(=O)c1cccc(-c2ccc(OC(C)=O)cc2)c1	eIF4H inh active
COc1ccc(-c2ncncc2-c2csc(C)n2)c(O)c1	none
O=Cc1ccc(O)cc1O	none (no result: eIF4E-4G inh, PERK inhibitor)
COC(=O)CCCC1=CC2=CC(=O)C(C)(OC(=O)c3cccs3)C(=O)C2=CN1CCN1CCOCC1 (centres undefined)	PABP polyA inh active (no result: PERK inhibitor)
Cc1ccccc1CN1CCN(c2nc3ccccc3s2)CC1	none (no result: eIF4E-4G inh, PERK inhibitor)
Cc1ccc[n+](-c2[nH]c(=O)sc2/C=N/N=C(\[O-])c2cccnc2)c1	none (no result: eIF4E-4G inh, PERK inhibitor)
CC(=O)c1ccc(NC(=S)Nc2ccc3[nH]c(=O)[nH]c3c2)cc1	none
CCOC(=O)c1nc(Nc2ccc(C)cc2)c2ccccc2n1	MLLE-PAM2 inh 60
O=C1CC(=O)Nc2cc(S(=O)(=O)N3CCN(c4ccc([N+](=O)[O-])cc4)CC3)ccc2N1	eIF4H inh 70 (no result: eIF4E-4G inh, PERK inhibitor)
N=c1c(C(=O)NCc2ccco2)cc2c(=O)n3ccccc3nc2n1CCc1ccccc1	eIF4H inh 59, PABP polyA inh active
CCOC(=O)c1c(N)sc2c1CCS(=O)(=O)C2	MLLE-PAM2 inh 39
Cc1cccc(-n2nc(C)c3c(C(=O)O)cc(-c4cccs4)nc32)c1	none
C/C=C/C=C/C(=O)N1CC2(CC(c3cccc(NC(=O)/C=C/C)c3)=NO2)C[C@@H]1C(N)=O (some centres undefined)	none (no result: PERK inhibitor)
COc1ccc(NC(=S)NC(NC(=O)c2ccc(Cl)cc2Cl)C(Cl)(Cl)Cl)c([N+](=O)[O-])c1 (centres undefined)	MLLE-PAM2 inh 36
COc1ccc(N(CCN2C(=O)c3ccccc3C2=O)C(=O)c2cccc([N+](=O)[O-])c2)cc1	eIF4H inh active, PABP polyA inh active
CC1CCCCN1C(=S)NC(=O)c1cccs1 (centres undefined)	eIF4E-4G inh 92.1
O=C(O)c1csc(-n2nc(-c3ccccc3)cc2C(F)(F)F)n1	none
CC1=NN(c2ccc(C(=O)O)cc2)C(=O)/C1=C/c1ccc(-c2ccccc2F)o1	none (no result: eIF4E-4G inh, PERK inhibitor)
CN(/N=C/c1ccc(-c2ccc([N+](=O)[O-])cc2)o1)c1ccccc1	none (no result: eIF4E-4G inh, PERK inhibitor)
CC(C)c1ccc(C2C3CSCC=C3C(C#N)=C(N)C2(C#N)C#N)cc1 (centres undefined)	eIF4H inh 128, PABP polyA inh active (no result: MLLE-PAM2 inh)
COCCOC(=O)C1=C(C)NC(=O)NC1c1c(Cl)nc2ccccn2c1=O (centres undefined)	MLLE-PAM2 inh 40.9
Cc1nc2ccccc2c(=O)n1/N=C/c1ccccn1	PERK inhibitor 3.0
O=C(Nc1cccc(Cl)c1N1CCOCC1)c1cc([N+](=O)[O-])ccc1N1CCOCC1	none (no result: eIF4E-4G inh, PERK inhibitor)
CC(C)NC(=O)COC(=O)c1ccccc1C(=O)c1ccccc1	none
N=c1c(C(=O)NCc2ccc(F)cc2)cc2c(=O)n3ccccc3nc2n1CC1CCCO1 (centres undefined)	none
CN(Cc1cccc(F)c1)CC(O)COCc1ccccc1Cl (centres undefined)	none
COc1ccc(Br)cc1CN1CCC(N2CCCC2)CC1	none (no result: eIF4E-4G inh, PERK inhibitor)
O=C(CCl)Nc1cccc2ncccc12	eIF4H inh 104, PABP polyA inh active
Cc1ccnc(NS(=O)(=O)c2ccc3c(c2)CCO3)c1	eIF4E-4G inh 88.2 (no result: MLLE-PAM2 inh)
Cc1cccc(S(=O)(=O)N2CN(Cc3ccco3)c3nc4ccccc4nc32)c1	eIF4H inh 54, PABP polyA inh active
Cc1cc[n+](-c2[nH]c(=O)sc2/C=N/N=C(\[O-])c2ccncc2)cc1	eIF4H inh 100, PABP polyA inh active, MLLE-PAM2 inh 41 (no result: eIF4E-4G inh, PERK inhibitor)
COCCOC(=O)C1=C(C)NC(=O)NC1c1ccco1 (centres undefined)	eIF4H inh 58.1, PABP polyA inh active
O=C(Cc1ccccc1F)c1ccc(O)cc1O	none
CC(C)NC(=O)C1(C)CCN1C(=O)Cc1ccc(-c2ccccc2)cc1 (centres undefined)	none (no result: eIF4H inh, eIF4E-4G inh, PABP polyA inh, PERK inhibitor)
COc1cccc(/C=C2\C(=O)C(=O)c3ccccc32)c1	MLLE-PAM2 inh 38
Cc1ccc(OCC(=O)Nc2nnc(S(=O)(=O)N3CCC(C)CC3)s2)cc1	eIF4H inh 62.9 (no result: eIF4E-4G inh, PERK inhibitor)
O=C(NCCc1ccccc1F)c1cccc2cccnc12	none (no result: eIF4E-4G inh, PERK inhibitor)
O=C(O)c1ccc2c(c1)C1C=CCC1C(c1ccncc1)N2 (centres undefined)	eIF4H inh 97, PABP polyA inh active
